# Hit rate of the full screen: of about 52,000 compounds, about 4,300 (8.3%) were called active. Rule as the data show it: active = survival mostly below about 52% (no sharp cut-off); inactive = mostly above about 56%. Shown is part of a subset that was picked to be rich in actives.
# Tested on: DeltatarO mutant
# Assay: growth inhibition of S. aureus wild type versus tarO mutant, primary screen, teichoic acid synthesis inhibitors, RN4220, OD600 (AID 463173)
# Details: OD600, 18 h, hits give low values, screened at 18.75 µg/mL (by protocol)
row,SMILES,survival
1,CCOC(=O)c1cc(-c2ccc(OC)cc2)n(CCC(=O)Nc2cccc(C)c2C)c1C,93% (inactive)
2,COc1ccc(CCNC(=O)CCc2c(C)nc3c4cccnc4nn3c2C)cc1OC,87% (inactive)
3,CCCCc1cc(O)c(CCCC)c(O)c1,12% (active)
4,CCc1ccc(CNC(=O)Cn2c(-c3cccs3)cc3cc(F)ccc32)cc1,119% (inactive)
5,CCOc1ccc(NC(=O)c2sc3ccccc3c2Cl)cc1,68% (inactive)
6,CC1=C(C(=O)Nc2ccccc2C)C(c2ccc[nH]2)n2ncnc2N1 (configuration not stated),102% (inactive)
7,COc1ccc(-c2nc(CSCC(=O)N3CCN(c4ccccc4F)CC3)c(C)o2)cc1,35% (active)
8,O=C(Nc1ccc(NC(=O)c2ccccc2F)cn1)c1ccco1,82% (inactive)
9,CC(C)c1ccc(OC(=O)c2cc(-c3ccccc3)on2)cc1,109% (inactive)
10,C/C(=N\N=C1/NC(=O)C(CC(=O)O)S1)c1ccc(C)o1 (configuration not stated),101% (inactive)
11,COc1ccc(Br)cc1CNC(=O)CCCn1c(=O)c2cccn2c2cccnc21,106% (inactive)
12,O=C1C2C3C=CC(C3)C2C(=O)N1CCN1C(=O)C2C3C=CC(C3)C2C1=O (configuration not stated),101% (inactive)
13,CCOc1ccc(-c2nonc2NC(=O)c2oc3ccc(F)cc3c2C)cc1,117% (inactive)
14,CCCc1nc2ccccc2n1CC(O)COc1ccccc1 (configuration not stated),69% (inactive)
15,Cn1cccc1/C=N/NC(=O)c1ccccn1,77% (inactive)
16,Fc1ccc(Nc2ncnc3c2nc2n3CCCCC2)c(F)c1,55% (inactive)
17,Cc1ccccc1Nc1c(-c2ccco2)nc2c(C)cccn12,25% (active)
18,Cc1cccc(N2CCN(C(=O)Cn3nc(C)n4cccc4c3=O)CC2C)c1 (configuration not stated),90% (inactive)
19,CSc1ncc(Cl)c(C(=O)Nc2ccc(S(=O)(=O)N3CCC(C)CC3)cc2)n1,62% (inactive)
20,CC1=C(C(=O)Nc2cc(C)ccc2C)C2(CCCCCC2)OC1=O,89% (inactive)
21,O=c1cc(O)c2ccccc2[nH]1,75% (inactive)
22,COc1cc2c(C(=O)N3CCN(c4ccc(C)cc4)C(C)C3)cn(CC(C)C)c(=O)c2cc1OC (configuration not stated),47% (inactive)
23,COC(=O)c1c(NC(=O)COc2ccc(C(C)C)cc2)sc2c1CCCC2,47% (inactive)

row,SMILES,survival
1,Cc1ccccc1C(=O)Nc1sc2c(c1C(=O)N1CCCCC1)CCC(C(C)(C)C)C2 (configuration not stated),-2% (active)
2,O=c1[nH]ncc(NCCc2ccccc2)c1Cl,101% (inactive)
3,CC1=C(C(=O)OC2CCCCCC2)C(c2ccc(Cl)cc2Cl)CC(=O)N1 (configuration not stated),81% (inactive)
4,Cc1ccc(C)c(CN2CCCN(Cc3ccccc3C)S2(=O)=O)c1,87% (inactive)
5,CCN1C(C(=O)c2ccccc2)=C(OC(=O)COc2ccc(OC)cc2)c2ccccc2S1(=O)=O,60% (inactive)
6,CCOc1ccc2c(c1)c(=O)c(S(=O)(=O)c1ccccc1)cn2CC(=O)Nc1ccccc1OC,70% (inactive)
7,COc1ccc(CCN2C(=O)c3[nH]nc(-c4ccccc4O)c3C2c2ccccc2)cc1 (configuration not stated),22% (active)
8,CCCCS(=O)(=O)c1oc(-c2ccc(F)cc2)nc1S(=O)(=O)c1ccc(C)cc1,30% (active)
9,O=C(NCc1cccs1)c1ccc2c(c1)sc1nc(-c3ccccc3)cn12,82% (inactive)
10,COc1ccccc1Nc1c2c(nc3ccc(NC(=O)c4cccc(OC)c4OC)cc13)CCCC2,46% (active)
11,O=C(NCCC1=CCCCC1)c1ccc2c(c1)sc1nc(-c3ccc(F)cc3)cn12,63% (inactive)
12,Cc1cccc(NC(=O)c2cc(-c3ccc4c(c3)OCCO4)on2)c1,69% (inactive)
13,COCCn1c(CNC(=O)c2cccc(C)c2)nc2cccnc21,95% (inactive)
14,COc1ccccc1C(=O)NCc1ccc2c(c1)CCN2C(=O)c1cccc(C)c1,77% (inactive)
15,COc1ccc(CCNC(=O)Cc2c(C)c3c(cc(C)c4c(C)c(C)oc43)oc2=O)cc1OC,83% (inactive)
16,CCc1ccc(Nc2nc3ccccc3c3nnc(C)n23)cc1,92% (inactive)
17,COc1ccc(NC(=O)CSc2nc3ccccc3nc2N2CCOCC2)c(OC)c1,76% (inactive)
18,Cc1ccc(-c2nc(NC(=O)CSc3ccc4ccccc4n3)ns2)cc1,77% (inactive)
19,CN(c1ccccc1)S(=O)(=O)c1ccc(NC(=O)c2nc(S(C)(=O)=O)ncc2Cl)cc1,-1% (active)
20,O=C(Nc1cc(-c2nc3cc(Cl)ccc3o2)ccc1Cl)c1cccc2ccccc12,44% (active)
21,O=C(COCc1cc(-c2ccco2)on1)Nc1cccc(Cl)c1Cl,32% (active)
22,COc1ccc(-c2noc(CSc3nnc(C)n3-c3ccc(C)cc3)n2)cc1OC,59% (inactive)
23,O=C(NCCc1nc2ccccc2n1Cc1ccc(F)cc1)c1ccco1,47% (inactive)

row,SMILES,survival
1,CCc1ccccc1N1CC(c2nc3ccccc3n2CC(C)C)CC1=O (configuration not stated),78% (inactive)
2,Cc1ccc(CNC(=O)c2c(Nc3ccccc3C)sc(C(=O)c3ccc(F)cc3)c2N)cc1,20% (active)
3,CCOC(=O)c1cnc2c(ccc3ccccc32)c1Nc1ccccc1OC,28% (active)
4,CCOc1ccccc1NC(=O)Cn1c(=O)n(CC(=O)NCc2ccccc2Cl)c(=O)c2sccc21,154% (inactive)
5,CC(=O)N1CCCn2c1nc1ccccc12,92% (inactive)
6,COc1ccc(C)cc1NC(=O)CSc1nc(=O)n(Cc2ccco2)c2c1CCC2,116% (inactive)
7,O=C(Nc1cccc(F)c1)C1CCN(S(=O)(=O)c2ccc3[nH]c4c(c3c2)CCCCC4)CC1,89% (inactive)
8,CCc1ccccc1Nc1cc(C(=O)NCc2ccc(C)cc2)c2ccccc2n1,69% (inactive)
9,CCOc1ccc(NC(=O)c2oc3ccccc3c2NC(=O)c2cc(C)cc(C)c2)cc1,82% (inactive)
10,CCC(=O)Nc1ccc(-c2nnc3c4ccccc4c(C)nn23)cc1,90% (inactive)
11,COc1ccc2[nH]c(=O)c(CN(C(=O)Nc3ccccc3)C3CCCC3)cc2c1,78% (inactive)
12,CCOc1ccccc1NC(=O)Cc1noc2ccc(C)cc12,48% (inactive)
13,COc1cccc2c1Oc1ncccc1N(C(=O)CCC(=O)NCc1ccc(OC(C)C)cc1)C2,83% (inactive)
14,O=C(NCCc1ccc(Cl)cc1)c1ccco1,98% (inactive)
15,CC1(C)CC(=O)c2cc(C(=O)Nc3ccc(Br)cc3)c(=O)[nH]c2C1,70% (inactive)
16,CCc1ccc(NCc2cc3ccc(OC)cc3n(CC(=O)Nc3ccccc3C)c2=O)cc1,83% (inactive)
17,CCN(C(=O)CCS(=O)(=O)c1cccc2nsnc12)c1cccc(C)c1,74% (inactive)
18,C=CCc1ccccc1OCc1nc2ccccc2n1CC,49% (inactive)
19,COc1ccc(N2CCN(C(=O)c3cc4sccc4n3Cc3ccccc3)CC2)cc1,92% (inactive)
20,O=C(CSc1ccccc1)Nc1ccc2c(c1)OCO2,100% (inactive)
21,CCOc1ccccc1NC(=O)C1=C(C)Nc2ncnn2C1c1sccc1C (configuration not stated),92% (inactive)
22,CCOC(=O)CSc1nc2sc3c(c2c(=O)n1Cc1ccccc1)CC(C(C)C)OC3 (configuration not stated),74% (inactive)
23,Cc1cccc(CSc2ncc(Cl)c(C(=O)Nc3nc4ccc(F)cc4s3)n2)c1,33% (active)

row,SMILES,survival
1,O=C(NCc1ccc2c(c1)CCN2C(=O)c1ccccc1)Nc1cccc(C(F)(F)F)c1,123% (inactive)
2,COc1ccc(N2CCN(c3oc(/C=C/c4cc(OC)c(OC)c(OC)c4)nc3C#N)CC2)cc1,49% (active)
3,O=C(Nc1ccc(Cl)c(C(F)(F)F)c1)c1ccc2c(c1)CCN2S(=O)(=O)c1ccccc1,43% (active)
4,COc1ccc(CCNC(=O)c2c(C)nn(-c3ccc(F)cc3)c2-n2cccc2)cc1OC,74% (inactive)
5,CCN(CC)CCNC(=O)c1sc2nc(C)cc(C)c2c1-n1cccc1,86% (inactive)
6,O=c1c(NCCc2ccc(Cl)cc2)nccn1-c1ccccc1,55% (inactive)
7,Cc1ccc(-c2noc(CCC(=O)N(C)c3ccccc3F)n2)cc1,38% (active)
8,O=C(O)C1CSC2c3ccccc3C(=O)N12 (configuration not stated),103% (inactive)
9,CCSc1nc2ccc(N)cc2s1,108% (inactive)
10,O=C(NCCc1ccccc1)C1CCN(Cc2cc3ccccc3n2Cc2ccccc2)CC1,79% (inactive)
11,COc1ccc(Cl)cc1NC(=O)CCCn1c(=O)c2cccn2c2cccnc21,87% (inactive)
12,COc1ccccc1CCNC(=O)c1ccc2c(c1)c(C)c(C)n2C,95% (inactive)
13,Cc1ccc(C)c(NC(=O)C(NS(=O)(=O)c2ccc3c(c2)CCC(=O)N3)c2ccccc2)c1 (configuration not stated),113% (inactive)
14,COc1ccc(/C=C(/C#N)c2nc(-c3ccc(-c4ccccc4)cc3)cs2)cc1,73% (inactive)
15,CCN1C(=O)c2ccccc2Sc2ccc(NC(=O)Nc3cc(C)cc(C)c3)cc21,67% (inactive)
16,CCN1CCN(CCCNC(=O)c2ccc3c(c2)sc2nc(-c4ccc(OC)cc4)cn23)CC1,72% (inactive)
17,CCOc1ccc(-c2csc(-c3nc(-c4ccc(Br)s4)cs3)n2)cc1,83% (inactive)
18,Fc1ccc(Nc2ncnc3c2nc2n3CCCC2)cc1,74% (inactive)
19,O=C(Nc1ccccc1)c1ccc(S(=O)(=O)N2CCCC2)cc1,94% (inactive)
20,CCc1ccc(C(=O)c2cn(CC(=O)Nc3ccc4c(c3)OCCO4)c3ccc(C)cc3c2=O)cc1,57% (active)
21,O=C(NC1C2CCCC1CN(C1CC1)C2)c1ccc(Cl)cc1 (configuration not stated),84% (inactive)
22,CCN(c1ccc(Cl)cc1)S(=O)(=O)c1nnc(NC(=O)C(C)C)s1,84% (inactive)
23,CCOC(=O)c1cc2c(=O)n3ccccc3nc2n(Cc2ccco2)c1=NC(=O)c1ccccc1OC,28% (active)

# — PubChem BioAssay AID463173 (ICCB-Longwood Screening Facility, Harvard Medical School, 2010)
